High-throughput results (PubChem BioAssay)
Only some compounds are listed: those with a hit (about 3.5% of all), similar ones and a draw of the others.
TEAD-YAP inh – TEAD-YAP interaction inhibition. inhibition, % at 9.12 µM. HEK-TIYL cells, TEAD-Gal4/YAP UAS-luciferase luminescence. 640,000 compounds, 1.4% hits; in the data active means inhibition above about 32%
GPR151 activ – activators of human GPR151. PathHunter beta-arrestin GPR151 cells, luminescence. activation, % at 11.2 µM. 650,000 compounds, 1% hits. Q8TDV0. AID 1508602; in the data active means activation above about 4.9%
MITF primary – blocks human microphthalmia-associated transcription factor. 650,000 compounds, 0.91% hits. inhibition, % at 2.6 µM. AlphaScreen MITF homodimerization, bead proximity signal. AID 1259374. O75030; in the data active means inhibition above about 50%
FBW7 act – human FBW7 E3 ligase activation, primary screen; Q969H0; AlphaScreen FBW7–phospho-cyclin E peptide binding, activator screen; normalized activity (activation), % at 26.1 µM; 650,000 compounds, 0.13% hits; in the data active means normalized activity above about 1.9%;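 further: purified mutant Fbw7 with reduced substrate affinity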
Target sequence (Q969H0 whole entry, looked up): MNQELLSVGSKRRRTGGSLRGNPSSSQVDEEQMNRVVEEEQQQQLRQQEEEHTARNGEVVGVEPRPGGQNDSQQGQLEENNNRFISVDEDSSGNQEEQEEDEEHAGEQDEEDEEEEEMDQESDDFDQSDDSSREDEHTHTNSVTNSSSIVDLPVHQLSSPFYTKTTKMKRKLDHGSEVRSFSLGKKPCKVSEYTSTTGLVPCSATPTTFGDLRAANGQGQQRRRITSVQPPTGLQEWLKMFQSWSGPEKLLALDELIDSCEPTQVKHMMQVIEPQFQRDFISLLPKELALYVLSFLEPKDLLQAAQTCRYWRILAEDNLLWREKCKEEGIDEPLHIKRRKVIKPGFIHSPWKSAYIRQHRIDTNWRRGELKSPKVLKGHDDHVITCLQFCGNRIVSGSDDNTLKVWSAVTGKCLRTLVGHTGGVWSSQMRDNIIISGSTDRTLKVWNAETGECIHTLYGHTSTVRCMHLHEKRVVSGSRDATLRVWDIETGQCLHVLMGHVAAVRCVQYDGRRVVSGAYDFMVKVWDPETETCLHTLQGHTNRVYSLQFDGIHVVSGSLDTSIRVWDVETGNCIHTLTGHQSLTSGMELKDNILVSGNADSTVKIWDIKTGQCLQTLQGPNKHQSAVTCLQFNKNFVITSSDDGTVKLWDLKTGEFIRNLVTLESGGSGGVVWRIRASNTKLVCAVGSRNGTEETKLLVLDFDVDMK
MITF confirm – human MITF inhibition, confirmation; shares compounds with MITF primary; AlphaScreen MITF homodimerization, biotin/His-MITF beads; inhibition, % at 2.6 µM; 4,700 compounds, 16% hits;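 active means inhibition above a cutoff derived from the DMSO control wells, cut at about 28% in these data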;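 further: inhibitors lower the bead chemiluminescence by keeping MITF from dimerizing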
AS interf DR – counter-screen: compounds optically interfering with AlphaScreen; AlphaScreen optical interference counterscreen, cell-free; 480 compounds, 6% hits; shares compounds with MITF primary; IC50, µM; AID 1259373; call rule not given here
AlphaScreen intf2 – AlphaScreen optical interference, counter-screen. shares compounds with MITF primary. LysRS AlphaScreen counterscreen, signal interference, triplicate. inhibition, % at 2.6 µM. 4,700 compounds, 7.6% hits;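 active means inhibition above a cutoff derived from the DMSO control wells, cut at about 30% in these data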
Large screens that a line does not name were inactive (follow-up assays come after a bar, where shown).

Cc1cc(Cl)c(OCCOCCN2CCNCC2)c(Cl)c1	MITF primary 90 | MITF confirm inactive | AlphaScreen intf2 inactive
c1cc(-n2cnc(N3CCOCC3)n2)ccc1Nc1ncc2ccc(N3CCOCC3)cc2n1	none
O=C(COC(=O)c1cc(=O)c2ccccc2o1)NCc1ccc(Cl)cc1	MITF primary 52 | MITF confirm inactive | AlphaScreen intf2 inactive
Cc1cc(NC(=O)COC(=O)c2ccc(NC(N)=O)cc2)ccc1Br	MITF primary 51.9 | MITF confirm inactive | AlphaScreen intf2 inactive
O=C(CN1CCN(c2ccc([N+](=O)[O-])cc2)CC1)Nc1ccccc1C(F)(F)F	none
O=C(Cc1ccc(Cl)cc1)Nc1cccc(-c2ccc3nncn3n2)c1	none
CCN1CCc2c(sc(NC(=S)NC(=O)/C=C/c3ccco3)c2C(N)=O)C1	MITF primary 78 | MITF confirm 79 | AS interf DR inactive | AlphaScreen intf2 inactive
O=C(NCc1ccc(Cl)cc1)C1CCCN(Cc2cccnc2)C1 (stereo unspecified)	none
Oc1ccc(CNc2ccccc2F)c2cccnc12	MITF primary 67.8 | MITF confirm 70.0 | AlphaScreen intf2 100.3
O=S(=O)(c1ccc(F)cc1)N1CCN(C2CCCCC2)CC1	MITF primary 85 | MITF confirm inactive | AlphaScreen intf2 inactive
Brc1ccc(-c2nnc3sc(CN4CCOCC4)cn23)cc1	none
O=C(c1ccc(=O)oc1)N1CCc2ccccc21	MITF primary 74 | MITF confirm 76 | AS interf DR inactive | AlphaScreen intf2 inactive
CCC(=O)Nc1ccccc1C(=O)OCC(=O)c1cccc([N+](=O)[O-])c1	MITF primary 56 | MITF confirm inactive | AlphaScreen intf2 inactive
CCOc1ccc2nc(N=C(NC(=O)CC)NC(=O)CC)nc(C)c2c1	MITF primary 110 | MITF confirm inactive | AlphaScreen intf2 inactive
CC(=O)c1ccc(NS(=O)(=O)c2cc3c(cc2Cl)N(C(C)=O)CCO3)cc1	none
Cc1ccc(SCCCCN2CCNCC2)cc1	MITF primary 61 | MITF confirm inactive | AlphaScreen intf2 inactive
CCCCNC(=O)/C(=C/c1ccco1)NC(=O)c1ccc(I)cc1	none
CCOc1cc(/C=C(/C#N)C(=O)NCc2ccccc2)ccc1OC	none
COc1ccc(OC)c(CN2CCN(Cc3ccc(SC)cc3)CC2)c1	MITF primary 76.0 | MITF confirm inactive | AlphaScreen intf2 inactive
COc1ccc(-c2c(C#N)c(N)n3c(nc4ccccc43)c2C#N)cc1OC	none
N#Cc1ccc(NC(=O)c2cccc(S(=O)(=O)Nc3cccc(C(F)(F)F)c3)c2)cc1	none
O=S(=O)(c1ccc(F)cc1)N1CCN(C2CCCCCC2)CC1	none
O=[N+]([O-])c1cccc(CN2CCC(N3CCCCC3)CC2)c1	MITF primary 57 | MITF confirm inactive | AlphaScreen intf2 inactive
CCOc1ccc(N2CCN(CC(=O)Nc3ccc(SC)cc3)C2=O)cc1	MITF primary 61 | MITF confirm inactive | AlphaScreen intf2 inactive
CCn1nc(C)c(NC(=O)CCl)c1C	none
Cc1ccc(C(C)C)c(OCC(=O)N/N=C/c2ccc[nH]2)c1	none
O=C(CNCCc1ccccc1)Nc1ccccc1N1CCOCC1	MITF primary 51.1 | MITF confirm inactive | AlphaScreen intf2 inactive
O=C(c1ccncc1)N1C2C=CC(C2)C1(C(F)(F)F)C(F)(F)F (stereo unspecified)	MITF primary 68.2 | MITF confirm 59.3 | AS interf DR inactive | AlphaScreen intf2 inactive
Cc1nc(NCCCn2ccnc2)cc(-c2cccc(C(F)(F)F)c2)n1	MITF primary 60.7 | MITF confirm inactive | AlphaScreen intf2 inactive
O=C(O)c1cccc(S(=O)(=O)N2CCC(c3nc4ccc(Cl)cc4[nH]3)CC2)c1	MITF primary 69.1 | MITF confirm inactive | AlphaScreen intf2 inactive
O=C(Nc1ccc2oc(-c3ccc(Cl)cc3Cl)nc2c1)c1ccc(Cl)cc1	none
COC(=O)c1nnn(-c2nonc2N)c1C(C)(C)C	none
C=CCNc1nc(-c2c[nH]c3ccccc23)cs1	none
COc1cc(Br)cc(/C=N/NC(=O)c2ccc(F)cc2)c1O	none
CCN(CC(=O)Nc1ccccc1C(F)(F)F)CC(=O)NC1CCCc2ccccc21 (stereo unspecified)	MITF primary 81 | MITF confirm inactive | AlphaScreen intf2 inactive
NC(=O)c1cc(NC(=O)COC(=O)COc2cccc(C(F)(F)F)c2)cc(C(N)=O)c1	MITF primary 53 | MITF confirm 48 | AS interf DR inactive | AlphaScreen intf2 inactive
CCCCCn1c(=N)c(C(=O)OC)cc2c(=O)n3cccc(C)c3nc21	none
CCN(CC)C(=O)C1CCCN(Cc2sccc2C)C1 (stereo unspecified)	MITF primary 51 | MITF confirm inactive | AlphaScreen intf2 inactive
COc1ccc(OCC(O)CN2CCCC2)cc1 (stereo unspecified)	MITF primary 55 | MITF confirm inactive | AlphaScreen intf2 inactive
CC(=O)N(C)c1ccc(OCC(O)CN2CCN(C)CC2)cc1 (stereo unspecified)	MITF primary 60 | MITF confirm inactive | AlphaScreen intf2 inactive
COc1cc(C)ccc1OCCN1CCNCC1	none
Nc1n[nH]c(CC(=O)N(Cc2ccco2)C2(C(=O)Nc3ccccc3)CCCCC2)n1	MITF primary 66 | MITF confirm 96 | AlphaScreen intf2 101
Cc1ccc(S(=O)(=O)N(C)c2ccc(C(=O)N3CCCCC3)cc2)cc1	none
CCOC(=O)c1ccc(NS(=O)(=O)c2ccc(Cl)c(Cl)c2OC)cc1	none
FC(F)(F)c1ccccc1CN1CCN(Cc2ccccc2Br)CC1	MITF primary 62 | MITF confirm inactive | AlphaScreen intf2 inactive
COc1ccccc1N1CCN(C2CCN(Cc3ccc([N+](=O)[O-])cc3)CC2)CC1	MITF primary 56.6 | MITF confirm inactive | AlphaScreen intf2 inactive
Cc1ccc(S(=O)(=O)NC2CCCCC2)cc1C(N)=O	none
Cc1cc(OC(=O)c2cccc([N+](=O)[O-])c2)ccc1N1C(=O)CCC1=O	MITF primary 70 | MITF confirm inactive | AlphaScreen intf2 inactive
Brc1cccc(OCCCCn2cncn2)c1	MITF primary 62.3 | MITF confirm inactive | AlphaScreen intf2 inactive
O=C1CSC(c2ccccc2Br)N1c1ccc(F)cc1Cl (stereo unspecified)	none
Cc1ccc(N2C(=O)N(CC(=O)Nc3ccccc3OC(F)F)C(=O)C2C)cc1 (stereo unspecified)	none
COc1ccc(C(=O)C2CCCN(S(=O)(=O)c3cc(C)sc3C)C2)cc1OC (stereo unspecified)	none
Cc1nc2ncccn2c1-c1csc(Nc2ccccc2)n1	none
CCOC(=O)c1ccc(NC(=O)N2CCn3cnnc3C2)cc1	none
CCOc1cc(/C=C2/SC(=Nc3ccccc3)N(Cc3ccccc3)C2=O)ccc1OCc1ccccc1C#N	none
O=C(c1cccs1)N1CCN(Cc2ccccc2C(F)(F)F)CC1	MITF primary 70 | MITF confirm inactive | AlphaScreen intf2 inactive
CCOCc1ccc(O)c2ncccc12	TEAD-YAP inh 88.4, MITF primary 98.2 | MITF confirm 82.3 | AlphaScreen intf2 100.6
Cc1cccc(C)c1NC(=O)CNCCCN1CCOCC1	MITF primary 88.0 | MITF confirm inactive | AlphaScreen intf2 inactive
CCN1CCN(CCCNC(=O)COc2ccc3c(c2)C(=O)CC(C)(C)O3)CC1	MITF primary 57.3 | MITF confirm inactive | AlphaScreen intf2 inactive
COc1ccccc1CNC(=O)Cn1ncc2c1-c1ccccc1OC2	none
